Screens: PubChem, several laboratories
CYP2C9 inh: blockers of cytochrome P450 2C9 activity – biochemical, luminescence, ADME assay, primary screen | CYP2C9 Supersomes, luciferin-H conversion | inhibition, % at 5 µM | P11712 | actives 20% (n = 96,000) | AID 777, 2007;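 active means blocking of liver enzyme CYP2C9 beyond about 50% at 5 µM, limit read from the data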
D1 allo mod: D1 CRE-luciferase signal change, two-sided – cell-based, HEK293 D1, dopamine EC30, D1 allosteric modulator project, primary screen; B-score at 10 µM; AID 641, 2007; actives 5.9% (n = 58,000); dopamine EC30 potentiation; actives deviate in either direction;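 active means luminescence count or its row- and column-corrected plate score outside the 99.7% band of the plate's sample wells, on either side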
CYP2C19 inh: blockers of cytochrome P450 2C19 activity – biochemical, luminescence, ADME assay, primary screen; P33261; CYP2C19 Supersomes, luciferin-H EGE luminescence, 30 min; inhibition, % at 5 µM; actives 21% (n = 96,000); AID 778, 2007;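 active means CYP2C19 inhibition above a set limit at 5 µM in the primary screen, cut at about 50% in these data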
CYP2C19 activ: human CYP2C19 activators, primary screen, biochemical, luminescence. Cytochrome P450 2C19 (Homo sapiens), P33261. recombinant CYP2C19, luciferin-H EGE luminescence; active compounds read high; 0 = fully inhibited enzyme, 1 = untreated enzyme. activation factor at 5 µM. 96,000 tested, under 10 active. AID 1025, 2008;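 active means activation factor of at least 2 at 5 µM in the primary screen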
hDAT+cocaine: changed hDAT dopamine uptake under cocaine IC80, either direction, primary screen, cocaine antagonist project, cell-based, LLC-PK1 hDAT, [14C]-dopamine uptake, MLSMR. actives 1.3% (n = 110,000). Sodium-dependent dopamine transporter (Homo sapiens), Q01959. AID 449768, 2010. LLC-PK1 hDAT cells, [14C]-dopamine uptake with cocaine IC80; actives deviate in either direction. B-score at 10 µM;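 active means Z score or B-score, a plate-position-corrected score, falls beyond the plate's 99.7% confidence bounds, in either direction; inactive means both scores lie inside the 99.7% bounds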
Target sequence (Q01959 whole entry, looked up): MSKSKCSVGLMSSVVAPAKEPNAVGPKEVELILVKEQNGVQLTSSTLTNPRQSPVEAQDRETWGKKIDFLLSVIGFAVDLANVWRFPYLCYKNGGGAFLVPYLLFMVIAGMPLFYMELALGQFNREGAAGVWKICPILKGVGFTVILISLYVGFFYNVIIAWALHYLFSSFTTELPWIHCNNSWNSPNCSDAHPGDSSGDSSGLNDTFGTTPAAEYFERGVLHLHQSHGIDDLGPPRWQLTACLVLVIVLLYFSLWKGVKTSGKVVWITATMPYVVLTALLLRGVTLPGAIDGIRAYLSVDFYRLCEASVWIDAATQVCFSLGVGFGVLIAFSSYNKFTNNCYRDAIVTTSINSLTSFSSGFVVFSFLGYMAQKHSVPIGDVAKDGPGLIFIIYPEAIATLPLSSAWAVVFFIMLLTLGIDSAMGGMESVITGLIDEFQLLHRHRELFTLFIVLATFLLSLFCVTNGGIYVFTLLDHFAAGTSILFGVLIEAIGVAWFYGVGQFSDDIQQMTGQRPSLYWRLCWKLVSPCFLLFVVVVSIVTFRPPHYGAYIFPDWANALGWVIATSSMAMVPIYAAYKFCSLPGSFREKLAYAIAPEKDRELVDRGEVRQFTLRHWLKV
CYP2C9 activ: human CYP2C9 activators, primary screen, biochemical, luminescence; recombinant CYP2C9, luciferin-H conversion; active compounds read high; factor 1 = untreated enzyme, 0 = blocked; activation factor at 5 µM; actives 1.4% (n = 96,000);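 active means activation factor of 2 or more for CYP2C9 at a 5 µM dose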
Hits are given with their value; - = inactive; . = no result shown. The list is not random: actives were taken first. Their share in the collection is about 28%.

SMILES | CYP2C9 inh | D1 allo mod | CYP2C19 inh | CYP2C19 activ | hDAT+cocaine | CYP2C9 activ
Cc1ccc(-n2c(C)cc(/C=N/NC(=O)c3ccncc3)c2C)c(C)c1 | - | . | - | - | - | -
Nc1nnnn1N=C1CCCCC1 | - | . | - | - | - | -
CCn1nc(NC(=O)c2cccnc2)c2cc3cccc(C)c3nc21 | - | - | - | - | - | -
COC(=O)c1cc(OC)c(OC)c(OC)c1N | - | - | 64 | - | - | -
CCOC(=O)C1CCN(S(=O)(=O)c2ccc3c4c(cccc24)C(=O)N3)CC1 | - | - | - | - | - | -
Cc1ccc(C(=O)CSc2nnc(-c3cccs3)n2C)o1 | - | - | 51 | - | - | -
CCOC(=O)C1=C(O)/C(=C/N(C)C)N=C1C | - | - | - | - | - | -
CCOc1ccc(NC(=O)c2ccco2)cc1 | - | -4.8 | - | - | - | -
CCCc1cc(=O)[nH]c(SCC(=O)N(CC)Cc2ccccc2)n1 | - | - | - | - | - | -
OCCN(Cc1ccccc1)Cc1ccccc1Cl | - | - | 80.6 | - | - | -
O=c1[nH]cnc2scc(-c3cccs3)c12 | . | - | . | . | - | .
Cc1cc(N2CCN(c3ccccc3)CC2)nc(-c2ccccc2)n1 | - | - | 85.7 | - | - | -
CN(C)c1ccnc(N(Cc2ccccc2)Cc2ccccc2)c1C#N | 95 | . | 96 | - | - | -
Cc1ccc(Cn2nnc3c(=O)n(CC(=O)N4CCN(c5ccccc5)CC4)cnc32)cc1 | - | - | - | - | - | -
CCn1c(-c2ccc(N(C)C)cc2)nc2ccccc21 | - | -4.94 | - | - | - | -
CCc1nc2ccccc2n1CCC(=O)O | . | . | . | . | - | .
O=C(OCCN1CCN(c2ncc(C(F)(F)F)cc2Cl)CC1)c1ccc(F)cc1 | 69 | . | - | - | - | -
Cc1cc(Cl)ccc1Oc1cccc(C(=O)/C(C#N)=C/N(C)C)c1 | - | . | 69.5 | - | - | -
Cc1ccc(S(=O)(=O)NCCCCCC(=O)Nc2nccs2)cc1 | 80 | - | 74 | - | - | -
Cc1ccc2c(c1)c1c(n2C)-c2[nH]ncc2CC1 | . | . | . | . | - | .
COc1ccc(NC(=O)C2CCC(CNc3c(N4CCCCC4)c(=O)c3=O)CC2)cc1OC (stereo not drawn) | - | . | - | - | - | -
CCN(CC1COc2ccccc2O1)C(=S)Nc1ccccc1 (stereo not drawn) | - | . | 56 | - | - | -
CCC(C)(C)n1nnnc1C(c1cc2ccc(C)cc2[nH]c1=O)N(Cc1cccnc1)Cc1ccco1 (stereo not drawn) | 89 | - | 99 | - | - | -
CN(c1ncc(C(F)(F)F)cc1Cl)n1cc(C(N)=O)c2ccccc2c1=O | 83 | . | 57 | - | - | -
Cc1nn(C)c(C)c1S(=O)(=O)N(CC(=O)NC1CCCCCC1)c1ccc(C(C)C)cc1 | - | . | - | - | - | -
SMILES | CYP2C9 inh | D1 allo mod | CYP2C19 inh | CYP2C19 activ | hDAT+cocaine | CYP2C9 activ
Cc1ccc(NC(=O)COC(=O)CCC(=O)c2cccs2)cc1S(=O)(=O)N1CCOCC1 | 53 | . | - | - | - | -
c1ccc(-c2nc(N3CCOCC3)c3ccccc3n2)nc1 | - | - | - | - | - | -
O=C(COC(=O)CCS(=O)(=O)c1ccc(Cl)cc1)Nc1ncc(Cl)cc1Cl | - | . | 50.6 | - | - | -
COc1cc(NC(=O)C2CCCN(S(=O)(=O)c3cnc[nH]3)C2)cc(OC)c1 (stereo not drawn) | 88.4 | - | - | - | - | -
CONC(=O)C1CCN(C(=O)OCc2ccccc2)CC1 | - | . | - | - | - | -
Cc1cccc2cc(C(c3nnnn3Cc3ccccc3)N3CCN(C)CC3)c(=O)[nH]c12 (stereo not drawn) | - | - | - | - | - | -
O=C(CCn1c(=O)sc2ccccc21)NCCC1=CCCCC1 | - | - | 88.2 | - | - | -
Cc1cc2cc(C(c3nnnn3C3CCCC3)N(Cc3cccnc3)Cc3ccco3)c(=O)[nH]c2cc1C (stereo not drawn) | 60 | . | 60 | - | - | -
Cc1ccc(S(=O)(=O)N2CCCC(C(=O)NCCc3ccc4c(c3)OCO4)C2)cc1 (stereo not drawn) | - | - | - | - | - | -
Cc1c(CCO)c(=O)n(C)n1C(=O)c1ccc(Cl)cc1 | - | . | 55.8 | - | - | -
COC(=O)c1ccc(C)c(NS(=O)(=O)c2ccc(C)c([N+](=O)[O-])c2)c1 | 79.9 | . | 90.2 | - | - | -
Fc1ccccc1COc1ccc(/C=N/NC(=S)NCc2ccccc2)cc1 | . | . | . | . | - | .
CC1(c2nnc(-c3ccccc3)o2)CC(c2ccccc2)=NO1 (stereo not drawn) | . | . | . | . | - | .
CN(c1ccccc1)S(=O)(=O)c1ccc(C(=O)Nc2nccs2)cc1 | - | - | - | - | - | -
O=C(CCCOc1ccccc1)N1CCc2ccccc2C1 | - | - | 83 | - | - | -
CC(C)c1ccc(-c2nc(N3CCCC3)nc3n[nH]c(N)c23)cc1 | - | - | - | - | - | -
COc1ccc(Oc2nccc(-c3ccccc3)c2C#N)cc1 | - | . | - | - | - | -
CC(=O)NCCn1ccc2ccccc21 | - | - | - | - | - | -
CCOC(=O)C(NC(=O)Cc1ccccc1)(Nc1cc(C)on1)C(F)(F)F (stereo not drawn) | . | . | . | . | - | .
CN(CCc1ccccn1)Cc1ccc(Cl)cc1 | - | - | 53 | - | - | -
CC(C)C(=O)OCCN=C1NS(=O)(=O)c2ccccc21 | - | . | - | - | - | -
O=C(CSc1ccc2nnc(-c3ccccn3)n2n1)Nc1ccc2c(c1)OCCO2 | 65.5 | - | - | - | - | -
Nc1nnc(CCS(=O)(=O)c2cc(Cl)ccc2Cl)s1 | - | - | - | - | - | -
O=C(NC(C(=O)N/N=C/c1cccc2ccccc12)c1n[nH]c(=O)c2ccccc12)c1ccccc1 (stereo not drawn) | 56.1 | . | - | - | - | -
Cc1ccc2nc(NC(=O)COC(=O)c3ccco3)sc2c1 | - | . | - | - | - | -
COc1ccc(C(=O)Nn2c(SCC(=O)c3ccccc3)nc3ccccc3c2=O)cc1 | - | . | - | - | . | -
Cn1c(=O)c2cc(S(=O)(=O)NC(C(=O)N3CCCCCC3)c3ccccc3)ccc2n(C)c1=O (stereo not drawn) | - | - | - | - | - | -
